Data from PubChem BioAssay (NCI).
Compounds without any hit were thinned out: in the full panel of roughly 83,000, 20% have a hit.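 Compound tested at a single concentration for 48 hours in 96-well plates; a percent growth value below 10 was scored as active.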 Unmarked numbers belong to inactive results. Active and inactive are the calls of the source.

What follows are molecules tested on HL-60(TB) leukemia (assay: NCI-60 one-dose screen, 48 h (100 = growth as untreated, 0 = no growth, -100 = all killed)). Details: 10 µM unless noted.

| SMILES | growth |
| --- | --- |
| COc1cc(/C=C/C(=O)c2c(C)nc3ccccc3c2/C=C/c2ccc(C)cc2)cc(OC)c1OC | 12.5% |
| COc1ccc(CN2CCc3c(Sc4ccccc4)nc(N)nc3C2=O)c(OC)c1 | 14.3% |
| CN(C)CCOC(=O)Nc1ccc(Cc2ccc(NC(=O)OCCN(C)C)cc2)cc1 | 52.8% [100 µM] |
| O=C1c2cccnc2C(=O)c2c1c(C(=O)OCCN1CCOCC1)c1ccccn21 | -36.4% (active) |
| C=C(C)[C@@H]1CC[C@]2(C(=O)NC3CCCCC3)CC[C@]3(C)[C@H](CC[C@@H]4[C@@]5(C)CCC(=O)C(C)(C)[C@@H]5CC[C@]43C)[C@@H]12 | 76.6% |
| CC1(C)CC[C@]2(C(=O)N3CCNCC3)CC[C@]3(C)C(=CC[C@@H]4[C@@]5(C)CCC(=O)C(C)(C)[C@@H]5CC[C@]43C)[C@@H]2C1 | 102% |
| C/C(=N/NC(N)=S)c1sc(Nc2cccc(Cl)c2)nc1C | 65% |
| O=C(Nc1ccncc1)C(=O)c1cn(S(=O)(=O)c2ccc(Cl)cc2)c2ccccc12 | 18.3% |
| N#Cc1c(-c2cccc([N+](=O)[O-])c2)cc(-c2ccc(Nc3nc(Nc4ccc(F)cc4)nc(Nc4ccc(F)cc4)n3)cc2)nc1N | 28.1% |
| O=C(N/N=C(\CS(=O)(=O)c1ccccc1)c1cc2ccccc2oc1=O)c1ccccc1 | 105% |
| Brc1ccccc1Nc1ccc2nnc(-c3ccncc3)n2n1 | 96.4% |
| Nc1nnc(-c2ccc3ccccc3c2O)o1 | 102% |
| COC(=O)c1ccc2c(c1)Oc1ccc(Cl)cc1-c1cc(C)nn1-2 | 103% |
| O=C(NCCCNC(=O)OCc1ccc2c(Br)cc(Br)c(O)c2n1)OCc1ccc2c(Br)cc(Br)c(O)c2n1 | -25.4% (active) |
| C=C1CC[C@@H](C(=O)OC)Cc2nc(C)ccc21 | 100% |
| C=C(c1ccc(C(=O)O)cn1)c1cc2c(cc1C)C(C)(C)CCC2(C)C | 84.9% |
| Cc1nc2c(=O)nc3s/c(=C\c4ccco4)c(=O)n3c2nc1C | 98% |
| COc1ccc2c(c1)CCCC21C(=O)Nc2c(Cl)cccc21 (stereo not given) | 33.9% |

| SMILES | growth |
| --- | --- |
| O=C(COCc1c(-c2ccccc2)no[n+]1[O-])Nc1ccc(C(=O)/C=C/c2ccc3c(c2)OCO3)cc1 | 88.7% |
| COc1cc2c(cc1O)CC[C@@H]1[C@@H]2CC[C@]2(C)[C@@H](OCCN(C)C)CC[C@@H]12 | 87.6% |
| Cn1cc(-c2nonc2-c2c[nH]c3ccc(F)cc23)c2cc(Br)ccc21 | 56.5% |
| O=C1OCC2=C1C(c1cccc([N+](=O)[O-])c1)c1cc3c(cc1N2CCO)CCC3 (stereo not given) | -26.9% (active) |
| Cc1cc(O)c2cc3c(O)c(O)ccc3cc2c1 | 82.7% |
| Oc1ccc2ccccc2c1N=Nc1ccccn1 | -32.4% (active) |
| CC(=O)Oc1cc2ccccc2cc1C(C)C | 103% |
| CC(=O)O[C@H]1CC[C@]2(C)[C@H]3CC[C@@H]4[C@H]5[C@H](C(C)C)CC[C@]5(C(=O)OCC(CO)(CO)N=C(N)N)CC[C@@]4(C)[C@]3(C)CC[C@H]2C1(C)C | -24.7% (active) |
| Cc1cc2nc(CS)[nH]c2cc1C | 80.1% |
| O=c1oc2c(cnc3ccccc32)cc1-c1cccc(Cl)c1 | 102% |
| CCN(c1ccc(C(=O)N2CCN(c3ccccc3)CC2)cc1)S(C)(=O)=O | 99.4% |
| Cc1nc2sc(C(=O)Nc3ccccc3)c(N)c2cc1C(O)c1ccccc1 (stereo not given) | -54% (active) |
| COc1ccc(N)c(-c2cc3c(c4c2[nH]c2ccc(OC)cc24)CCCC3)c1 | 78.8% |
| O=S(=O)(O)c1ccc(N=Nc2ccc(N=Nc3cccc4ccccc34)c(S(=O)(=O)O)c2)cc1 | 105% |
| COc1ccc(Nc2nc(-c3cc(O)c(C)c(C)c3O)cs2)cc1 | 7.17% (active) |
| CN1CCN(CC#CCOC(=O)CNC(=O)[C@]23CCC(C)(C)C[C@H]2C2=CC[C@@H]4[C@@]5(C)CC[C@H](O)C(C)(C)[C@@H]5CC[C@@]4(C)[C@]2(C)CC3)CC1 | 49.7% |
| C[C@H]1[C@H](C)CC[C@]2(C(=O)O)CC[C@]3(C)C(=CC[C@@H]4[C@@]5(C)C/C(=C/c6ccco6)C(=O)C(C)(C)[C@@H]5CC[C@]43C)[C@H]12 | -3.02% [100 µM] (active) |
